M1 ag: M1 muscarinic receptor agonism. CHO-M1 cells, Fluo-4 calcium fluorescence, agonist mode; stronger effect = higher value. B-score at 10 µM. 3% of 64,000 active. AID 626;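 active = fluorescence rise, raw or as B-score row- and column-corrected plate score, outside the 99.7% band of its plate's samples, either direction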
D1 allo mod: allosteric modulators of human D1 dopamine receptor; 5.9% of 58,000 active; B-score at 10 µM; AID 641; HEK293 D1, CRE-luciferase, dopamine EC30 potentiation; actives deviate in either direction; P21728;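 active = luminescence count or its row- and column-corrected plate score outside the 99.7% band of the plate's sample wells, on either side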
FXIIa mix inh: factor XIIa (human) inhibition, mixture screen; P00748; inhibition, % at 5 µM; 0.2% of 62,000 active; purified FXIIa, fluorogenic substrate, pooled mixtures;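 also: 0% = enzyme without compound and 100% = no enzyme blank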
M1 antagonist: antagonists of rat M1 muscarinic receptor; CHO-M1 cells, Fluo-4 calcium, ACh EC80 antagonist mode; stronger effect = lower value; B-score at 10 µM; 3.4% of 64,000 active; AID 628;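 active = calcium fluorescence response, raw or row-and-column corrected B-score, differing from the plate sample mean either way at a set confidence level, mostly lower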
DAT uptake mod: changed human dopamine transporter uptake under cocaine IC80. AID 449768. B-score at 10 µM. Q01959. 1.3% of 110,000 active. LLC-PK1 hDAT cells, [14C]-dopamine uptake with cocaine IC80; actives deviate in either direction;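 active = Z score or B-score, a plate-position-corrected score, falls beyond the plate's 99.7% confidence bounds, in either direction; inactive = both scores lie inside the 99.7% bounds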;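 also: scored against the spread of the other compound wells on the same plate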
FXIa inh mix: factor XIa (human) inhibition, mixture screen; P03951; purified FXIa, fluorogenic substrate, pooled mixtures; inhibition, % at 5 µM; 0.19% of 62,000 active; AID 680;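 also: each value is inhibition by a whole ten-compound pool holding the compound; 0% = enzyme with no mixture and 100% = wells lacking enzyme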
Target sequence (P03951 19-387 limits assumed): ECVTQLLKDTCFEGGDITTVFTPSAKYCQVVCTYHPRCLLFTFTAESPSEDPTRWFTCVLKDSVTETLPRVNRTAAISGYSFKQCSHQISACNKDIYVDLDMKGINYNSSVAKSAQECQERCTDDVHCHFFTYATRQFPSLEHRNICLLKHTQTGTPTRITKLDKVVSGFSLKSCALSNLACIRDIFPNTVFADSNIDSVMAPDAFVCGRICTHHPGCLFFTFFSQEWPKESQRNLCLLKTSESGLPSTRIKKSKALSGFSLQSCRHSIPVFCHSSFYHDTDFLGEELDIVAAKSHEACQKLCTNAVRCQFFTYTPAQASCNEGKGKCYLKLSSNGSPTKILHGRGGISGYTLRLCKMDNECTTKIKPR
Target sequence (P03951 388-625 limits assumed): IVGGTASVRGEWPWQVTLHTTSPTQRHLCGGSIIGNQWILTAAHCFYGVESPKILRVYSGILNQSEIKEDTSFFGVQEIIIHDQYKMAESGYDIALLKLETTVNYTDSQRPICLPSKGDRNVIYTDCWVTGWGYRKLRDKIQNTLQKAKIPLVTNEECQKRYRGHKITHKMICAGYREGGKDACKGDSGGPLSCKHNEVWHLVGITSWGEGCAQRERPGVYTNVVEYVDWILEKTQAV
D1 PAM confirm: confirmation of human D1 dopamine receptor allosteric modulators | AID 642 | shares compounds with D1 allo mod | luminescence at 10 µM | HEK293 D1 CRE-luciferase, dopamine EC30 potentiation; stronger effect = higher value | 88% of 2,200 active;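 active = luminescence in either of two replicates above the same-plate mean plus 3 SD of the low-dose dopamine control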
D1 ag no DA: activates D1 CRE-luciferase signal without dopamine present; HEK293 D1 CRE-luciferase, luminescence, no dopamine; stronger effect = higher value; 0.8% of 1,900 active; luminescence at 10 µM; shares compounds with D1 allo mod; in the data active = luminescence above about 3900
Isoprot counter: counter-screen for D1 modulators: isoproterenol response in HEK293 cells; HEK293 D1 CRE-luciferase, isoproterenol EC30 counter-screen; 63% of 2,200 active; calls only at 10 µM; shares compounds with D1 allo mod; AID 647;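 active = luminescence in either replicate above plate mean of wells with a partly effective reference agonist dose plus 3 SD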;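 also: isoproterenol raises cAMP through native beta-adrenoceptor Gs so signal bypasses D1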
Starred values were filed as active, the others as inactive; i = inactive; . = no result shown; + = active, no number. Hits are enriched below; roughly 7.4% of the tested compounds scored in any of these assays. Rule as the data show it, unless noted: active = inhibition above about 20% (passing the limit was not always enough); inactive = the rest.

SMILES	M1 ag	D1 allo mod	FXIIa mix inh	M1 antagonist	DAT uptake mod	FXIa inh mix	D1 PAM confirm	D1 ag no DA	Isoprot counter
COc1ccc(C(CC(=O)O)NC(=O)c2ccccc2[N+](=O)[O-])cc1 (configuration not stated)	.	.	.	.	-0.24	.	.	.	.
CCOc1ccc(CN2CCN(C(=O)c3cccc(F)c3)CC2)cc1	.	.	.	.	0.89	.	.	.	.
CCOC(=O)c1sc(=S)n(CC)c1NC(=O)CC	.	.	.	.	-0.35	.	.	.	.
Cc1ccc2nc(NC(=O)c3ccc(Cn4cc(Cl)cn4)o3)sc2c1	1.5	6.6*	.	1.1	-1.3	.	5608	1540	i
O=c1c2ccccc2nnn1CSc1ncnc2ccccc12	0.005	0.28	0	0.012	-0.4	-12	.	.	.
CCOC(=O)c1c(NC(=O)CC)sc(C(C)=O)c1C	-0.22	16*	.	-0.05	-0.27	.	12336*	1496	+
CSC(=NC1CCCCC1)NS(=O)(=O)c1ccccc1	-0.69	1.1	-1	0.83	-0.79	8	.	.	.
CC1(C)Cc2c(C#N)c(NCCCO)nc(-c3ccccc3)c2CO1	-0.6	5.8*	-8	-0.62	0.98	-1	11280*	1708	+
Cn1cccc1/C=C1\CCC/C(=C\c2cccn2C)C1=O	.	.	.	.	0.18	.	.	.	.
CC(C)Sc1nc2c(c(=O)n1C)SC(C)C2 (configuration not stated)	0.34	3.4*	-3	-0.089	-0.18	7	8852*	1524	i
COc1cccc(C2CC(c3ccc(F)cc3)Nc3nc(N)nn32)c1 (configuration not stated)	-0.11	0.59	13	1.1	0.34	3	.	.	.
CN=C1c2ccccc2CN1c1cccc(C(=O)OC)c1	0.96	13*	-1	-0.55	-0.37	4	19796*	1756	+
COc1cc(Br)cc(-c2nc3c(c(=O)[nH]c(=O)n3Cc3ccccc3)n2C)c1O	-0.3	8.2*	2	0.12	0.096	10	26460*	1556	+
COc1ccc(O)c(/C=N/c2sc(C)c(C)c2C#N)c1	.	.	.	.	0.54	.	.	.	.
CCCCOc1ccc(/C=c2\sc3ncnn3c2=O)cc1	-0.56	2.7*	-2	-0.064	-0.63	-1	11772*	2228	+
Cc1ccc(NC(=O)CN(C)C(=O)CN2C(=O)NC(C)(c3ccccc3)C2=O)cc1 (configuration not stated)	0.084	-0.084	4	0.32	0.62	10	.	.	.
c1coc(-c2nc3nc4ccccc4nc3n2CC2CCCO2)c1 (configuration not stated)	.	4.8*	0	.	.	-10	10012*	1816	+
CCC(NC(C)C)C(O)c1ccc(O)c2[nH]c(=O)ccc12 (configuration not stated)	0.24	14*	3	0.81	-0.95	4	8644*	3980*	+
COc1ccc(-c2nc(CS(=O)CC(=O)NC3CCCc4ccccc43)c(C)o2)cc1OC (configuration not stated)	0.91	4.4*	-1	0.23	-1.4	8	9276*	.	+
CCOC(=O)c1ccc(Nc2ncnc3ccc(C)cc23)cc1	.	.	.	.	-0.62	.	.	.	.
CC(C)C1N=C2c3ccccc3N=C(SCC#N)N2C1=O (configuration not stated)	-0.28	5.1*	3	0.46	-0.24	-2	10160*	1524	i
CN1C(=O)C2(C(C#N)=C(N)Oc3c2oc(CO)cc3=O)c2ccccc21 (configuration not stated)	-0.49	8.9*	5	-0.4	0.009	-7	5568	1636	i
O=C(NC1CCCC1)c1cnc2n(c1=O)CCS2	-0.15	0.34	2	0.89	0.16	-2	.	.	.
CC1CCN(C(=S)NCCc2ccccc2)CC1	.	.	.	.	0.38	.	.	.	.
C#CCNC(=O)C1=C[C@H](c2cn(C(C)=O)c3ccccc23)C[C@H](OCc2ccc(CO)cc2)O1	.	.	.	.	-0.081	.	.	.	.
SMILES	M1 ag	D1 allo mod	FXIIa mix inh	M1 antagonist	DAT uptake mod	FXIa inh mix	D1 PAM confirm	D1 ag no DA	Isoprot counter
CC(C)(C)c1ccc(C(=O)OCCNC(=O)c2c(Cl)nc3ccccn23)cc1	.	.	.	.	0.18	.	.	.	.
CCCCn1c(SCc2ccc(Cl)cc2)nc2c1c(=O)[nH]c(=O)n2C	0.35	7.4*	3	0.31	-0.11	10	25640*	1752	+
CCOC(=O)c1[nH]c(C)c(C(=O)c2cc(F)ccc2F)c1C	0.19	5.7*	-21	-0.36	.	5	8492*	1728	+
Nc1nc(CSCc2ccccc2)nc(N2CCOCC2)n1	-0.34	4.3*	5	0.9	0.25	4	12172*	1852	+
O=C(Cc1ccc(Cl)cc1)Nc1cccc(-c2nnc(-c3ccco3)o2)c1	-0.31	.	-4	-0.84	-0.36	7	.	.	.
COC(=O)c1cccc(Nc2nc3ccccc3nc2C)c1	3.1	5.2*	-2	0.77	1.6	14	9552*	1624	+
CC(=O)c1c(C)[nH]c(C(=O)OCn2nnc3ccccc3c2=O)c1C	-0.14	2.4*	1	0.12	0.0039	1	5372	.	i
CN1CCN(S(=O)(=O)c2ccc(-c3ccc(S(=O)(=O)N4CCN(C)CC4)cc3)cc2)CC1	-0.33	-0.28	3	0.045	.	-7	.	.	.
CCOC(=O)C1=C(C)N(CCCC(=O)O)C(=O)NC1c1cccs1 (configuration not stated)	.	.	.	.	0.48	.	.	.	.
CC(=O)Nc1ccc(NC(=O)CN2CCN(c3cccc(C(F)(F)F)c3)CC2)cc1	.	.	.	.	-0.19	.	.	.	.
COc1ccc(NC(=O)c2nc(C)c(C3(C)CC(c4cccnc4)=NO3)s2)cc1 (configuration not stated)	.	.	.	.	-0.18	.	.	.	.
CCOC(=O)C(C(C)=O)C(c1ccc(OC)cc1)C(C(C)=O)C(=O)OCC (configuration not stated)	0.68	0.19	-16	0.79	0.0094	-1	.	.	.
Cc1noc(C)c1COC(=O)c1ccccc1NC(=O)Cc1ccccc1	1.9	1.4	3	-0.12	0.8	30	.	.	.
Cc1ccc(CC2CC(=O)N(CC(=O)O)C2=O)cc1 (configuration not stated)	.	.	.	.	-0.63	.	.	.	.
Cc1cnc(C(=O)OCC(=O)NC2CCCC(C)C2C)cn1 (configuration not stated)	-0.47	-0.29	7	0.039	-0.52	0	.	.	.
Cc1cc(NC(=O)c2ccccc2Oc2ccccc2)no1	0.0016	6.2*	8	-0.87	-0.035	9	9100*	1632	i
COC(=O)CNC(=O)C(C)NC(=O)OCc1ccccc1 (configuration not stated)	0.62	0.3	8	-0.47	-0.32	-6	.	.	.

Source: PubChem (several laboratories)
